Assay results: PubChem BioAssay (NCATS)
Inconclusive results are not listed. The source made the active and inactive calls. Calls come from the whole dose curve; as a rule, active = well fitted curve in the direction sought with a large enough effect in the signal ratio; inconclusive = small, poorly fitted or top-dose-only effect, or a change in a side signal; inactive = no such curve, though single readings can be large or run the other way; the % refers to the signal ratio.

biological target: Tumor necrosis factor (Homo sapiens) (UniProt P01375); assay: qHTS assay to identify small molecules that stimulate Tumor Necrosis Factor-alpha (TNF-alpha) secretion (AID 651757); conditions: Human cells, HTRF 665/615 ratio; series mostly up to 92.2 µM
Sequence (P01375 whole entry, looked up): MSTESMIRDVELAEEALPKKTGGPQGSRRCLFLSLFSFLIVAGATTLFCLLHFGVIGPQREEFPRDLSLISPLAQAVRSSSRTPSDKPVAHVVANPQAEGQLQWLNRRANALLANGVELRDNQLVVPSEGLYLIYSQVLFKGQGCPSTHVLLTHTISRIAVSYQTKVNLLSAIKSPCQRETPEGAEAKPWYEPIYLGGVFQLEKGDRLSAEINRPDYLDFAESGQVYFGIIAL
Excerpt: National Center for Advancing Translational Sciences [NCATS]
NIH Chemical Genomics Center [NCGC]
National Institutes of Environmental Health Sciences [NIEHS]
National Toxicology Program [NTP]
Tumor Necrosis Factor-alpha (TNF-alpha), a secreted cytokine, plays an important role in inflammatory diseases and immune disorders. TNF-alpha, a 17 kDa cytokine, is mainly secreted by activated macrophages and monocytes in response to several inflammatory and immunological stimuli. To study the effect of environmental chemicals on TNF-alpha secretion, a homogeneous TNF-alpha assay was developed using Time Resolved fluorescence (HTRF) technology based on Time Resolved Fluorescent Resonance Energy Transfer (TR-FRET) (Leister et al., Current Chemical Genomics, 5:21-29, 2011). This assay allows measuring TNF-alpha secreted from the cells in a 1536-well plate format.
THP-1 cells were dispensed at 3000 cells/5ul/well in 1536-well white solid plates. After addition of 23 nl of compound, positive controls and DMSO only, the assay plates were incubated at 37 C for 17 hrs, followed by addition of 5 uLof mixture of cryptate labeled and XL665 labeled anti-TNF-alpha antibodies. After the assay plates were incubated at room temperature for 3 hr, the plates were measured by an EnVision plate reader.

Compound | outcome
CCOC(=O)c1ccccc1C(=O)OCC | inactive
CC(C)CCON=O | inactive
C[C@]12CCC(=O)C[C@@H]1CC[C@@H]1[C@@H]2CC[C@]2(C)[C@@H](O)CC[C@@H]12 | inactive
C[C@H]1CCC[C@H](O)CCCCCc2cc(O)cc(O)c2C(=O)O1 | inactive
C=CCN=C=S | inactive
O=C1C=CC(=O)C=C1 | inactive
O=C/C=C/c1ccccc1 | inactive
[O]=[Cd] | inactive
O=C1CCO1 | inactive
ClCC1CO1 (configuration not stated) | inactive
O=[N+]([O-])c1ccccc1 | inactive
CC(C)(C)c1cc(O)ccc1O | inactive
S=C=S | inactive
ClC=C(Cl)Cl | inactive
COC1=CC(=O)O[C@@H](/C=C/c2ccccc2)C1 | inactive
O=C(O)C(Cl)(Cl)Cl | inactive
O=Cc1ccco1 | inactive
Clc1ccccc1Cl | inactive
O=C1C2CC=CCC2C(=O)N1SC(Cl)(Cl)Cl (configuration not stated) | inactive
COc1ccc2c(c1OC)C(=O)OC2C1c2cc3c(cc2CCN1C)OCO3 (configuration not stated) | inactive
[O]=[Cr](=[O])([OH])[O][Cr](=[O])(=[O])[OH] | inactive
CCCCCl | inactive
ClC(Cl)(Cl)Cl | inactive
CCCCCCCCOC(=O)c1ccccc1C(=O)OCCCCCCCC | inactive
O=CC=O | inactive
C[C@H]1CC[C@@H]2[C@@H](C)[C@H]3[C@H](C[C@H]4[C@@H]5CC=C6CC(O[C@@H]7O[C@H](CO)[C@H](O)[C@H](O[C@@H]8O[C@H](CO)[C@@H](O)[C@H](O)[C@H]8O)[C@H]7O[C@H]7O[C@@H](C)[C@H](O)[C@@H](O)[C@H]7O)CC[C@]6(C)[C@H]5CC[C@]34C)N2C1 (some centres not stated) | inactive
NNC(N)=O | inactive
